Results: PubChem BioAssay (Tox21)
Inconclusive results are not listed. Entries that show only a call come without a potency. Values without a mark were called inactive. Activity calls are given as the source filed them. Calls come from the whole dose curve; as a rule, active = well fitted inhibition curve with a large enough effect in the repeat runs; inconclusive = weak or mixed curves; inactive = no such curve, though single readings can be large or run the other way.

experiment: qHTS assay to identify small molecule antagonists of the thyroid receptor (TR) signaling pathway (AID 743065); conditions: GH3.TRE-Luc, T3-stimulated luciferase inhibition, 23.5 h; series mostly up to 70.3 µM; note: nearly all actives have a fitted effect of over 55% in size
Description: U.S. Tox21 Program National Center for Advancing Translational Sciences [NCATS] NIH Chemical Genomics Center [NCGC] U.S. Environmental Protection Agency [EPA] National Institutes of Environmental Health Sciences [NIEHS] National Toxicology Program [NTP] U.S. Food and Drug Administration [FDA] Tox21 Assay Overview: Thyroid receptor (TR), a nuclear hormone receptor, plays an important role in development, proliferation, differentiation, metabolism, brain function, and cardiovascular system. […] To profile the Tox21 10K compound library in TR signaling, a cell-based GH3-TRE-Luc assay (GH3.TRE-Luc cell line, developed by the laboratory of Dr. Albertinka J. Murk, Wageningen University) was used to measure the inhibition of TR. GH3 (rat pituitary tumor) cells stably expressing a TR activity sensor consisting of two TR response elements and a luciferase reporter gene.
Tox21 Assay Protocol Summary: GH3.TRE-Luc cells were dispensed at 1500 cells/4 uL/well into 1536-well white solid bottom plates using a Multidrop Combi dispenser (Thermo Fisher Scientific Inc., Waltham, MA). After the assay plates were incubated at 37 C for 4 hours, 23 nL of library compound or DMSO controls was transferred to the assay plates by a pintool station (Kalypsys, San Diego, CA), followed by addition of 1 ul of T3 (1 nM, final concentration in the wells) to stimulate TR transactivation. The assay plates were incubated at 37 C for 23.5 h, and then 1 uL of CellTiter-Fluor reagent (Promega, Madision, WI) of measuring cytotoxicity was added to each well using a Bioraptr Flying Reagent Dispenser (FRD) workstation (Beckman Coulter, Indianapolis, IN, USA). The plates were incubated at 37 C and 5% CO2 for additional 30 min, and fluorescence intensity was measured by a ViewLux plate reader (PerkinElmer, Shelton, CT). For measuring luciferase reporter gene activity, 4 uL of ONE-Glo Luciferase Assay reagent (Promega) was added to each well using a Bioraptr FRD (Beckman Coulter), followed by 30 min incubation at room temperature. The luminescence intensity of plates was recorded by a ViewLux plate reader (PerkinElmer, Shelton, CT).

Row | Compound | Potency | activity, negative = inhibition
1 | CC1=C(O)C(=O)CO1 | inactive | 
2 | O=C(O)P(=O)(O)O | inactive | 
3 | CCCCCCCCCCCCCCCCN(C)C |  | 0.216% [at 8.44 µM]
4 | C=CC(=O)OCC[N+](C)(C)C | inactive | 
5 | COc1ccc(Cl)cc1C | inactive | 
6 | C=CCN(CC=C)CC=C | inactive | 
7 | CC(=O)OC/C=C(/C)CCC=C(C)C | inactive | 
8 | CCCCOCCCC | inactive | 
9 | CC(CN1CC(=O)NC(=O)C1)N1CC(=O)NC(=O)C1 (stereo not given) | inactive | 
10 | C/C=C/C(=O)CCCC | inactive | 
11 | COC(=O)c1ccccc1Cl | inactive | 
12 | CCCCCCC(=O)c1ccccc1 | inactive | 
13 | NNC(=O)OCc1ccccc1 | inactive | 
14 | COCCCOc1cc(C[C@@H](C[C@H](N)[C@@H](O)C[C@H](C(=O)NCC(C)(C)C(N)=O)C(C)C)C(C)C)ccc1OC | inactive | 
15 | Clc1cc(Cl)c(Cl)c(Cl)c1Cl | inactive | 
16 | O=Cc1ccccc1S(=O)(=O)O | inactive | 
17 | CC(=O)SCC(CC(=O)c1ccc(C)cc1)C(=O)O (stereo not given) | inactive | 
18 | CCCC(=O)OC | inactive | 
19 | CCCCCCCOC(C)=O | inactive | 
20 | CC(C)(C)C(=O)CC(=O)C(C)(C)C | inactive | 

Row | Compound | Potency | activity, negative = inhibition
21 | CCCCCCCCOCCC#N | inactive | 
22 | CCc1ccc(CC)cc1 | inactive | 
23 | COc1cnc(NS(=O)(=O)c2ccc(N)cc2)nc1 | inactive | 
24 | Cc1cc(C)c(C)c(C)c1 | inactive | 
25 | CC(C)(C)c1ccc(N)cc1 | inactive | 
26 | CCNC(=O)C(C)OC(=O)Nc1ccccc1 (stereo not given) | inactive | 
27 | CC1(C)CC(N)CC(C)(C)N1 | inactive | 
28 | C=CCON/C(CCC)=C1\C(=O)CC(C)(C)C(C(=O)OC)=C1O | inactive | 
29 | C/C(=N\O)c1ccc(OCC(=O)N2CCCCC2)cc1 | inactive | 
30 | N#Cc1ccccc1C#N | inactive | 
31 | CC(C)(C)C(=O)NCCCC(=O)O | inactive | 
32 | Cc1ccc(O)c([N+](=O)[O-])c1 | inactive | 
33 | C=CC(C)(CCC=C(C)C)OC(=O)C(C)C (stereo not given) | inactive | 
34 | C=CCCCCCCCCOC(C)=O | inactive | 
35 | OCCC(F)(F)C(F)(F)C(F)(F)C(F)(F)C(F)(F)C(F)(F)F | inactive | 
36 | CCOCCOCCOC(C)=O | inactive | 
37 | CCN(CC)CC | inactive | 
38 | COC(=O)/C=C(\C)CCC=C(C)C | inactive | 
39 | O=C1Nc2ccccc2C1=O | inactive | 
40 | CC(C)CC(O)Cc1ccccc1 (stereo not given) | inactive | 
